Results from PubChem BioAssay.
For part of these data: Potency and affinity values are given separately. Calls of active or inactive are those of the source.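 How the source made its calls, unless noted: active means primary screen hit whose fluorescence ratio, in both repeats, exceeds the weak agonist control mean by 3 SD; inactive means the rest.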

Columns and labels:
[1] = test system: TRPC4 beta (transient receptor potential cation channel C4), mouse; test: TRPC4 cation channel opening, retest – cell-based, Fluo4 calcium, HEK293 TRPC4beta/mu-opioid, duplicates, 10 µM, confirmation (AID 2426;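 active means fluorescence ratio normalized to control raised more than 50% in primary screen plus both repeat runs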;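 on activation: percent rise of integrated ratio over buffer wells lacking compound which define 0%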); settings: Fluo4 calcium fluorescence, at 10 µM; active compounds read high
[2] = test system: transient receptor potential cation channel C4 beta (TRPC4), mouse; test: TRPC4 cation channel opening, second retest – cell-based, second round, Fluo4, HEK293 TRPC4beta/mu-opioid, 1 µM, confirmation (AID 2461;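 active means primary screen active and over 50% activation in each of two duplicate runs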); settings: Fluo4 calcium fluorescence, at 1 µM; active compounds read high
[3] = test system: TRPC4 (transient receptor potential cation channel C4 beta), mouse; test: potentiation of DAMGO EC20 TRPC4 response – cell-based, second round, Fluo-4, HEK293 TRPC4beta/mu-opioid, 1 µM, confirmation (AID 2554); settings: DAMGO EC20, Fluo-4 calcium flux, at 1 µM; active compounds read high
[4] = test system: TRPC4 beta (transient receptor potential cation channel C4), mouse; test: potentiation of DAMGO EC20 TRPC4 response – cell-based, Fluo-4, HEK293 TRPC4beta/mu-opioid, confirmation (AID 2555;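 active means primary screen hit whose calcium fluorescence ratio, in both repeats, exceeds the weak agonist control mean by 3 SD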); settings: DAMGO EC20, Fluo-4 calcium flux, at 10 µM; active compounds read high
[5] = target: Short transient receptor potential channel 4 (Mus musculus) (UniProt Q9QUQ5); test: blockers of DAMGO-evoked TRPC4 calcium flux – cell-based, Fluo4, HEK293 TRPC4beta/mu-opioid, confirmation (AID 2636;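 active means calcium signal cut by more than 3 SD below the full-agonist control yet still positive, in both repeats and the earlier primary screen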); settings: at 10 µM; active compounds read high
[6] = target: Short transient receptor potential channel 4 (Mus musculus) (UniProt Q9QUQ5); test: blockers of DAMGO-evoked TRPC4 calcium flux – cell-based, second round, Fluo4, HEK293 TRPC4beta/mu-opioid, 1 µM, confirmation (AID 2637;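 active means calcium signal ratio cut to more than 3 SD under the fully stimulated control mean yet still positive, in both repeats and the primary screen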); settings: at 1 µM; active compounds read high
[7] = target: Short transient receptor potential channel 4 (Mus musculus) (UniProt Q9QUQ5); test: calcium entry via TRPC4 opening agents – cell-based, HEK293 TRPC4/mu-opioid, Fluo-4 calcium, dose response (AID 434937;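 active means primary screen activator hit with a dose response curve and TRPC4 channel activation at any tested dose; inactive means no activation, no dose response, or not a primary hit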)
[8] = target: Short transient receptor potential channel 4 (Mus musculus) (UniProt Q9QUQ5); test: potentiation of DAMGO-evoked TRPC4 calcium signal – cell-based, HEK293 TRPC4/mu-opioid, Fluo-4 calcium, EC20 DAMGO, dose response (AID 434941;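 active means earlier screen potentiator hit that boosts the TRPC4 ion channel at some dose, with a dose response; inactive means no potentiation, no dose response, or not a prior hit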;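 further: calcium entry triggered by an EC20 dose of DAMGO at the co-expressed mu-opioid receptor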)
[9] = target: Short transient receptor potential channel 4 (Mus musculus) (UniProt Q9QUQ5); test: block of DAMGO-driven TRPC4 calcium entry – cell-based, HEK293 TRPC4/mu-opioid, Fluo-4 calcium, dose response (AID 434942;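 active means primary screen inhibitor hit that blocks the TRPC4 channel at some tested dose, yielding a dose curve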)
[10] = target: Short transient receptor potential channel 6 (Mus musculus) (UniProt Q61143); test: TRPC6 blockade by TRPC4 inhibitor hits – cell-based, HEK293, membrane potential dye, duplicate, selectivity assay for TRPC4 inhibitor project, confirmation (AID 434948;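 active means active in primary screen and both duplicates, each dropping signal beyond three positive-control SD with fluorescence still positive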); settings: HEK293 TRPC6, membrane potential dye fluorescence, at 10 µM, stimulated with maximal-effect acetylcholine; active compounds read high
[11] = target: Short transient receptor potential channel 6 (Mus musculus) (UniProt Q61143); test: TRPC6 opening by TRPC4 activator hits – cell-based, HEK293, membrane potential dye, duplicate, selectivity assay for TRPC4 activator project, confirmation (AID 434950;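 active means membrane potential signal rise above negative control mean plus 3 SD in both duplicates, also active in the earlier TRPC4 screen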;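 on activation: 0% = buffer only wells and 100% = acetylcholine maximal-effect wells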); settings: HEK293 TRPC6, membrane potential fluorescence, at 10 µM; activation: active compounds read high; outcome: activation
[12] = target: Short transient receptor potential channel 6 (Mus musculus) (UniProt Q61143); test: positive modulators of mouse TRPC6 channel – HEK293 cells, membrane potential dye, duplicate, selectivity assay for TRPC4 potentiator project, confirmation (AID 434952;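 active means compound raising the membrane signal above positive-control mean plus 3 SD in both repeats, and a primary screen hit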); settings: HEK293 TRPC6, membrane potential dye fluorescence, at 10 µM, maximal acetylcholine added after compound; active compounds read high
[13] = target: Short transient receptor potential channel 4 (Mus musculus) (UniProt Q9QUQ5); test: calcium flux activators in TRPC4/5HT1a cells, counter-screen for TRPC4 activator project, cell-based, second counter screen, HEK293 TRPC4/5HT1a, Fluo-4 (AID 434977;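 active means calcium signal rise above buffer-control mean plus 5 SD in both duplicates, and also a hit in the primary screen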;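 on activation: plate controls were assay buffer for no effect and maximal serotonin response for full effect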); settings: Fluo-4 calcium flux, at 10 µM; active compounds read high
[14] = serotonin-gated TRPC4 signal block – cell-based, second counter screen, HEK293 TRPC4/5HT1a, Fluo-4, counter-screen for TRPC4 inhibitor project, confirmation (AID 434978;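 active means primary screen active whose calcium signal fell more than 3 SD beyond the full-serotonin control mean in both duplicate plates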;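 on outcome: serotonin given first at submaximal then at maximal dose after compound preincubation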); settings: Fluo-4 calcium flux, at 10 µM, serotonin added to trigger calcium flux; active compounds read high
[15] = test system: TRPC4 (mouse), co-expressed with 5HT1a in HEK293; test: enhancement of serotonin-evoked TRPC4 response – cell-based, second counter screen, HEK293 TRPC4/5HT1a, Fluo-4, counter-screen for TRPC4 potentiator project, confirmation (AID 434979;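 active means signal rise over 3 SD above mean of control wells given weak agonist, in both repeats and first screen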); settings: Fluo-4 calcium flux, at 10 µM, serotonin added at its EC20 dose; active compounds read high
[16] = nonspecific calcium rise without TRPC4 – cell-based, HEK293 mu-opioid receptor line, counter-screen for TRPC4 activator project, confirmation (AID 449723;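 active means hit in primary screen, with calcium signal over 5 SD above buffer well mean in both duplicates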;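 further: counter screen cells carry the mu-opioid receptor alone and lack TRPC4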); settings: HEK293 mu-opioid cells, Fluo-4 calcium fluorescence, at 10 µM; active compounds read high
[17] = nonspecific potentiation of DAMGO calcium response – cell-based, HEK293 mu-opioid receptor line, counter-screen for TRPC4 allosteric potentiator project, confirmation (AID 449724;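 active means calcium signal rise more than 3 SD above the low-dose agonist control mean, in both duplicate plates and the primary screen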); settings: HEK293 mu-opioid receptor cells, Fluo-4 calcium flux, at 10 µM, compound added before EC20 DAMGO stimulus; active compounds read high

Chain of Short transient receptor potential channel 6 (Mus musculus) (Q61143 whole entry, looked up): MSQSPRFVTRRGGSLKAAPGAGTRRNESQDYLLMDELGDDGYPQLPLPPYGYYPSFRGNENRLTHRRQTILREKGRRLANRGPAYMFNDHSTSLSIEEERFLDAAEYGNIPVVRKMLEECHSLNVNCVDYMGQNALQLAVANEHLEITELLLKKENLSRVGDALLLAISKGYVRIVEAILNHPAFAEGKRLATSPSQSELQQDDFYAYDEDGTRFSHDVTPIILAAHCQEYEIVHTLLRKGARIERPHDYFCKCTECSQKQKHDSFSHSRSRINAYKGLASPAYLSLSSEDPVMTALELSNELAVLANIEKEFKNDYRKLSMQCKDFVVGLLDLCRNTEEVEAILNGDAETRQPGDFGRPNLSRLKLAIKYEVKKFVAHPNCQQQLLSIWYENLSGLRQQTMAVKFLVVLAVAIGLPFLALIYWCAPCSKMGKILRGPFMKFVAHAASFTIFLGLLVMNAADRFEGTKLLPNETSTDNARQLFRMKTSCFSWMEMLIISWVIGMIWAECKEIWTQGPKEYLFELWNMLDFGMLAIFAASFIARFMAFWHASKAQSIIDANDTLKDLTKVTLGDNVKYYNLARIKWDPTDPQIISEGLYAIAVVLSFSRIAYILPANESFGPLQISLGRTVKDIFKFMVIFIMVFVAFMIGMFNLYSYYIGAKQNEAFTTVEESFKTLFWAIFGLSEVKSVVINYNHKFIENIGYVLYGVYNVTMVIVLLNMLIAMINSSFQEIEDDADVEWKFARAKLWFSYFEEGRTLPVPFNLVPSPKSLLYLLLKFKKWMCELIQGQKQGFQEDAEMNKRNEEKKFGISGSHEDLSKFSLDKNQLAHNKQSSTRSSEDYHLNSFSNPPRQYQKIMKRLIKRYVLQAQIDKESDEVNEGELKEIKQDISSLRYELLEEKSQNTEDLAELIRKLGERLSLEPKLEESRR
Chain of Short transient receptor potential channel 4 (Mus musculus) (Q9QUQ5 whole entry, looked up): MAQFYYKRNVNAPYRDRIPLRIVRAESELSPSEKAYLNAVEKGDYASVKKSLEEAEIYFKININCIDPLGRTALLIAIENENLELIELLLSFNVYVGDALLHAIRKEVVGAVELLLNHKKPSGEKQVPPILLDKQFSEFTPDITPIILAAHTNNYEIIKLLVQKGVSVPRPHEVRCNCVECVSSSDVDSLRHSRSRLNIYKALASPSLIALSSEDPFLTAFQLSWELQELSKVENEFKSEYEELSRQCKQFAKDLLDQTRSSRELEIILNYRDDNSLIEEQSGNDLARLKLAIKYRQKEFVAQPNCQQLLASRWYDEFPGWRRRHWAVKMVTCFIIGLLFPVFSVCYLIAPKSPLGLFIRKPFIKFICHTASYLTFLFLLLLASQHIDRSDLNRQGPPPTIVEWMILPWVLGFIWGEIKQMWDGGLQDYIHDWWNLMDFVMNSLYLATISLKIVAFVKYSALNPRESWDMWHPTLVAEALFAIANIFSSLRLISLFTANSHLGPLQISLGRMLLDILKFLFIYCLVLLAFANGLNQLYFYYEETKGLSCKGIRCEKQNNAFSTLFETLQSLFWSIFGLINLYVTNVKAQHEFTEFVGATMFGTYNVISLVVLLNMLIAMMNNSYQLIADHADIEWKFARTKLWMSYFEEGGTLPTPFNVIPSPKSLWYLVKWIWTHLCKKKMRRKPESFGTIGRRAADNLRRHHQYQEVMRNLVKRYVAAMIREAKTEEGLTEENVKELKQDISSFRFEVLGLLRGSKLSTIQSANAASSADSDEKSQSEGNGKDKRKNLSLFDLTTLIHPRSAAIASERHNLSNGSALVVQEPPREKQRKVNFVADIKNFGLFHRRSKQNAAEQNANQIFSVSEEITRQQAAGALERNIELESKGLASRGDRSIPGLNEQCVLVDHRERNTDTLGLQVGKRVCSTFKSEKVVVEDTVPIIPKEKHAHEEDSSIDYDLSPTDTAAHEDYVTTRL

CCOC(=O)C1=C(N)OC2=C(C(=O)CC(C)(C)C2)C1c1ccc(CC)s1 (stereo not given)
inactive: outcome [1] | outcome [2] | outcome [3] | outcome [4] | outcome [5] | outcome [6] | outcome [7] | outcome [8] | outcome [9] | outcome [10] | outcome [11] | outcome [12] | outcome [13] | outcome [14] | outcome [16] | outcome [17]
active: potentiation [15] 27.5%

CC(C)CN(C(=O)COC(=O)COc1ccc2ccccc2c1)c1c(N)n(Cc2ccccc2)c(=O)[nH]c1=O
active: potentiation [15] 14.7%
inactive: outcome [1] | outcome [2] | outcome [3] | outcome [4] | outcome [5] | outcome [6] | outcome [7] | outcome [8] | outcome [9] | outcome [10] | outcome [11] | outcome [12] | outcome [13] | outcome [14] | outcome [16] | outcome [17]

Cc1cc(Nc2ccccc2O)c2ccccc2n1
inactive: outcome [1] | outcome [2] | outcome [3] | outcome [4] | outcome [5] | outcome [6] | outcome [7] | outcome [8] | outcome [9] | outcome [10] | outcome [11] | outcome [12] | outcome [13] | outcome [14] | outcome [15] | outcome [16] | outcome [17]

C/C(=N/OCO/N=C(/C)c1ccc(F)cc1)c1ccc(F)cc1
inactive: outcome [1] | outcome [2] | outcome [3] | outcome [4] | outcome [5] | outcome [6] | outcome [7] | outcome [8] | outcome [9] | outcome [10] | outcome [11] | outcome [12] | outcome [13] | outcome [14] | outcome [15] | outcome [16] | outcome [17]

CCN(C(=O)c1cnc(NC(C)C)cc1C(F)(F)F)c1ccc(Cl)cc1Cl
active: inhibition [5] 91% | inhibition [14] 44.8%
inactive: outcome [1] | outcome [2] | outcome [3] | outcome [4] | outcome [6] | outcome [7] | outcome [8] | outcome [9] | outcome [10] | outcome [11] | outcome [12] | outcome [13] | outcome [15] | outcome [16] | outcome [17]

c1cnc(N2CCN(c3cnccn3)CC2)nc1
inactive: outcome [1] | outcome [2] | outcome [3] | outcome [4] | outcome [5] | outcome [6] | outcome [7] | outcome [8] | outcome [9] | outcome [10] | outcome [11] | outcome [12] | outcome [13] | outcome [14] | outcome [15] | outcome [16] | outcome [17]

CC(C)Cc1nc(Cl)c(C#N)c2c1CCCC2
inactive: outcome [1] | outcome [2] | outcome [3] | outcome [4] | outcome [5] | outcome [6] | outcome [7] | outcome [8] | outcome [9] | outcome [10] | outcome [11] | outcome [12] | outcome [13] | outcome [14] | outcome [15] | outcome [16] | outcome [17]

O=C(CC1CCCCC1)c1c(O)c2ccccc2oc1=O
active: activation [1] 151% | activation [11] 33.5% | activation [13] 62.5% | activation [16] 30.8%
inactive: outcome [2] | outcome [3] | outcome [4] | outcome [5] | outcome [6] | outcome [7] | outcome [8] | outcome [9] | outcome [10] | outcome [12] | outcome [14] | outcome [15] | outcome [17]

C=CCc1cc(Cl)ccc1OCCCn1ccnc1
active: potentiation [3] 9%
inactive: outcome [1] | outcome [2] | outcome [4] | outcome [5] | outcome [6] | outcome [7] | outcome [8] | outcome [9] | outcome [10] | outcome [11] | outcome [12] | outcome [13] | outcome [14] | outcome [15] | outcome [16] | outcome [17]

O=C(Nc1ncc(Br)s1)C(Cc1ccccc1)n1cccc1 (stereo not given)
inactive: outcome [1] | outcome [2] | outcome [3] | outcome [5] | outcome [6] | outcome [7] | outcome [8] | outcome [9] | outcome [10] | outcome [11] | outcome [12] | outcome [13] | outcome [14] | outcome [16] | outcome [17]
active: potentiation [4] 26% | potentiation [15] 7.42%

CC(C)Cc1nc(N2CCN(C(=O)C(C)C)CC2)c(C#N)c2c1CCC2
active: potentiation [4] 33%
inactive: outcome [1] | outcome [2] | outcome [3] | outcome [5] | outcome [6] | outcome [7] | outcome [8] | outcome [9] | outcome [10] | outcome [11] | outcome [12] | outcome [13] | outcome [14] | outcome [15] | outcome [16] | outcome [17]

CCOC(=O)C1C(=O)C=C(c2ccc(C)cc2)CC1c1cccc([N+](=O)[O-])c1 (stereo not given)
inactive: outcome [1] | outcome [2] | outcome [3] | outcome [5] | outcome [6] | outcome [7] | outcome [8] | outcome [9] | outcome [10] | outcome [11] | outcome [12] | outcome [13] | outcome [14] | outcome [16] | outcome [17]
active: potentiation [4] 46% | potentiation [15] 38.9%

CC(C)Oc1cccc(C(=O)NC(=S)Nc2ccc(N3CCN(C)CC3)cc2)c1
inactive: outcome [1] | outcome [2] | outcome [3] | outcome [4] | outcome [5] | outcome [6] | outcome [7] | outcome [8] | outcome [9] | outcome [10] | outcome [11] | outcome [12] | outcome [13] | outcome [14] | outcome [16] | outcome [17]
active: potentiation [15] 16.6%

CCN(CC)CCCNC(=S)N1CCN(c2nc3ccccc3n2CC)CC1
inactive: outcome [1] | outcome [2] | outcome [3] | outcome [4] | outcome [5] | outcome [6] | outcome [7] | outcome [8] | outcome [9] | outcome [10] | outcome [11] | outcome [12] | outcome [13] | outcome [14] | outcome [16] | outcome [17]
active: potentiation [15] 17.1%

CCOC(=O)c1c(C)oc2ccc(O)c(CN3CCCCC3)c12
inactive: outcome [1] | outcome [2] | outcome [3] | outcome [4] | outcome [5] | outcome [6] | outcome [7] | outcome [8] | outcome [9] | outcome [10] | outcome [11] | outcome [12] | outcome [13] | outcome [14] | outcome [15] | outcome [16] | outcome [17]
